From PubChem BioAssay
The list is not random: actives were taken first. Their share in the collection is about 6.6%.
SW480 rereplic – inducers of DNA re-replication in SW480 colon cancer cells | SW480 DNA re-replication, Hoechst DNA content imaging, 48 h | Potency, µM (series often up to 46.1 µM), without a hit: top-dose re-replication activation, usual class: activators | actives 1.8% (n = 340,000); note: % of control where 0% means no effect; nearly all actives have a fitted effect of over 55% in size
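DNA re-replication was detected as more nuclei of elevated Hoechst intensity after 48 hr exposure to compound (23 nL pinned per well of 250 cells).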
KB-V1 MDR tox – KB-V1 MDR subline cytotoxicity; KB-V1 MDR cells viability, CellTiter-Glo, 72 h; Potency, µM (series often up to 46.1 µM), actives largely listed as cytotoxic; actives 3.4% (n = 400,000); note: % is set by controls: 0 for no effect and ±100 for the full control effect; nearly all actives have a fitted effect of over 60% in size
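Cells of the MDR subline KB-V1 are plated, dosed with compound at multiple concentrations, and incubated 72 h at 37 degrees C; CellTiter-Glo is then added and luminescence read after 10 min.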
PTAP TSG101 blk – blocks PTAP/TSG101 interaction to inhibit HIV-1 budding; Potency, µM (highest dose often 115 µM), for inactives: top-dose activity change, negative = inhibition, hits mostly inhibitors; Fluorescence polarization, FITC-PTAP peptide / Tsg101 binding; Q99816; 340,000 tested, under 10 active; active = well fitted inhibition curve with a large enough effect in the main read-out, with a control signal flat, not every such curve was filed as active; inconclusive = small, poorly fitted or top-dose-only effect, or effect the other way, or a change in a side signal; inactive = no such curve, though single readings can be large or run the other way; note: % of control where 0% means no effect
Target sequence (Q99816 whole entry, looked up): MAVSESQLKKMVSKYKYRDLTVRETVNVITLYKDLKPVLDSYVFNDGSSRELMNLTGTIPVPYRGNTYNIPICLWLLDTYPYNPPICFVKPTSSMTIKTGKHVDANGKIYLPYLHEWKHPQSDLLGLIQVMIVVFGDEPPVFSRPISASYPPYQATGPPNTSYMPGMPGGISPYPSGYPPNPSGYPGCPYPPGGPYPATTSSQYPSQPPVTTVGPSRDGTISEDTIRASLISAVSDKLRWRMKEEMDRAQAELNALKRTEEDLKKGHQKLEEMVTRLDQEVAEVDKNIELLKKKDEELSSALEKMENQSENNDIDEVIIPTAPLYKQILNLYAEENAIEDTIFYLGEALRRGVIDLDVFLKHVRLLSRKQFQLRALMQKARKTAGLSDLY
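Steps: Tsg101 binding domain dispensed (10 uM final), compounds pinned in DMSO, FITC-labeled PTAP-motif peptide added (50 nM final); after 20 min binding at room temperature, polarization measured.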
MCF10A rereplic – induces DNA re-replication in MCF 10a normal breast cells | actives 2.9% (n = 350,000) | Potency, µM (highest dose often 46.1 µM), for the others: top-dose activity, positive = re-replication, most hits filed as activators | MCF 10A DNA re-replication, Hoechst nuclear intensity, 48 h | AID 624296; note: % of control where 0% means no effect; nearly all actives have a fitted effect of over 50% in size
RGS4 inhibitor – inhibitors of human regulator of G protein signaling 4 | P49798 | Transcreener GDP fluorescence polarization, RGS4-accelerated GTP hydrolysis | Potency, µM (titrated, usually from 114 µM), without a hit: at the top dose activity change, negative = inhibition, most hits filed as inhibitors | actives 0.039% (n = 390,000) | AID 504845; note: % is set by controls: 0 for no effect and ±100 for the full control effect; nearly all actives have a fitted effect of over 75% in size
Target sequence (P49798 whole entry, looked up): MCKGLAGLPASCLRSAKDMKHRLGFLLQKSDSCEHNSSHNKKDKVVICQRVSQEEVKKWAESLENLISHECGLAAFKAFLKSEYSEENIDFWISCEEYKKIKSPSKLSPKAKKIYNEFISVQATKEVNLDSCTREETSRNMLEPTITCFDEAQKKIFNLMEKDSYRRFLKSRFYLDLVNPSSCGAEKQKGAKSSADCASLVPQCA
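MLSMR compounds (23 nl, pin-transferred) preincubated 10 min at room temperature with a 500nM (2x) first reagent, then RGS4 at 900nM (2x) plus Transcreener GDP mix added; fluorescence polarization (620/688 nm) read before and after 90 min at 30 °C.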
KB-3-1 tox – kills parental KB-3-1 adenocarcinoma cells; KB-3-1 viability, CellTiter-Glo ATP luminescence, 72 h; Potency, µM (series often up to 46.1 µM), usual class: cytotoxic; actives 1.4% (n = 400,000); AID 1347075; note: % is set by controls: 0 for no effect and ±100 for the full control effect; nearly all actives have a fitted effect of over 60% in size
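Multi-concentration cytotoxicity screen in KB-3-1 cells grown in DMEM lacking phenol red with 10% FBS. After 72 h at 37 °C with compound, ATP-dependent luminescence was recorded.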
Starred values were filed as active, the others as inactive; i = inactive; ? = inconclusive; . = not tested or not shown; [ ] = remark or other dose. Unless noted, calls come from the whole dose curve; as a rule, active = well fitted curve in the direction sought with a large enough effect; inconclusive = small, poorly fitted or top-dose-only effect, or another doubt; inactive = no such curve, though single readings can be large; an effect the other way counts as inactive or inconclusive. Potency is the fitted concentration of half-maximal effect.

SMILES	SW480 rereplic	KB-V1 MDR tox	PTAP TSG101 blk	MCF10A rereplic	RGS4 inhibitor	KB-3-1 tox
COc1cc(C(=O)N/N=C(\C)c2ccc3c(c2)OCO3)cc(OC)c1OC	2.6µM*	5.2µM*	-2%	4.1µM*	?	4.6µM*
Cc1cccn2c(=O)c3cc(C(=O)NCc4cccnc4)c(=N)n(CC4CCCO4)c3nc12 (stereo not given)	?	i	-2%	2.3µM*	-3%	i
O=C1C(c2ccncc2)N(CCC2=CCCCC2)C(=O)CN1C1CCCCC1 (stereo not given)	14%	11µM*	-1%	-9%	-9%	i
CCOc1cc2[nH]c(=S)n(CC3CCCO3)c(=O)c2cc1OCC (stereo not given)	0%	12µM*	-8%	?	-16%	?
CC(C)(Cc1ccc(O)cc1)NC(=O)CC(=O)N/N=C/c1ccc(Cl)cc1	?	i	-1%	13µM*	10%	?
CC(=O)Nc1cc(C(=O)N2CCc3ccccc3C2)ccc1Sc1ccc(F)cc1	6%	i	-2%	?	-7%	i
O=C1C2CCCN2C(=O)N1CCCCN1CCN(c2cccc(Cl)c2)CC1 (stereo not given)	-703%	8.2µM*	2%	?	-38%	i
CCN(CC)S(=O)(=O)c1ccc(C(=O)Nc2nnc(-c3ccco3)o2)cc1	?	?	-5%	1%	4%	?
Nc1nc(Nc2ccccc2)nc(NC2CCCCC2)c1[N+](=O)[O-]	9.2µM*	?	-13%	?	1%	?
CCCC/C=C/[C@@H](c1ccccc1)C1COC(=O)CC1O (stereo not given in full)	.	.	.	.	-6%	.
Cc1ccc(NS(=O)(=O)c2ccc(Cl)c(NC(=S)NC(=O)C3CCCCC3)c2)cc1Cl	-66%	i	-4%	8.2µM*	-19%	i
CSc1ccc(/C=C2\C=C(C(O)c3ccc(SC)cc3)c3ccccc32)cc1 (stereo not given)	.	?	.	.	.	16µM*
Oc1ccc(CN2CCC(Cc3ccccc3)CC2)c2cccnc12	2.9µM*	?	0%	?	10%	23µM*
O=C(Nc1cccc2oc(=O)ccc12)c1ccc([N+](=O)[O-])cc1[N+](=O)[O-]	16µM*	?	-7%	-1%	41%	?
N#Cc1nc(COc2cccc(Cl)c2)oc1NCCc1ccccc1	.	i	.	.	-17%	i
CN(/N=C/c1cccnc1)C1=NS(=O)(=O)c2ccccc21	-12%	i	2%	?	?	i
c1ccc(Cn2nnc3c(N4CCc5ccccc5C4)ncnc32)cc1	4%	15µM*	1%	?	-4%	i
CC(=O)c1ccc(N2CCN(S(=O)(=O)c3ccc4c(c3)CC(C)N4C(=O)C3CCC3)CC2)cc1 (stereo not given)	.	i	.	.	-8%	i
COc1ccc(-c2nc(NC(=O)C3CCN(c4nc5ccccc5o4)CC3)sc2C)cc1	?	i	-3%	20%	-28%	26µM*
Cc1cc2sc3ccccc3c(=O)c2c(C)c1O	2%	18µM*	-5%	11%	-23%	?
CN(C)c1ccc(NC(=O)CCSc2nc(-c3ccco3)cc(C(F)(F)F)n2)cc1	.	.	.	.	-21%	.
C=CC[C@H](CC(=O)N(CCO)Cc1ccccc1)C(=O)NC[C@@H](OC(=O)[C@@H](CC=C)Cc1ccc(F)cc1)c1ccccc1	4%	?	.	?	15%	i
CCOC(=O)c1c(C)[nH]c(C)c1C(=O)COC(=O)/C=C/c1cccc(F)c1	4%	i	-2%	-3%	-16%	i
CCOc1ccc(-c2cc(C(=O)NCCc3ccccc3)c3c(-c4ccc(C)cc4)[nH]nc3n2)cc1	.	?	.	.	-30%	?
N#Cc1c(-c2ccc(F)cc2)cc(-c2cccs2)nc1SCC(=O)O	?	i	-5%	23µM*	-50%	i
SMILES	SW480 rereplic	KB-V1 MDR tox	PTAP TSG101 blk	MCF10A rereplic	RGS4 inhibitor	KB-3-1 tox
COc1ccccc1C(=O)Nn1c(C)nc2ccccc2c1=O	1%	i	2%	-1%	4%	i
CCO/C(C)=C1/SC(=S)NC1=O	-5%[9.22 µM]	i	-6%	5%	-20%	?
O=C(N/N=C/c1ccc[nH]1)c1c[nH]c2ccccc12	7.3µM*	i	-7%	11%	?	i
CCOc1ccccc1C1NC(c2ccc3c(c2)OCO3)=CC(c2ccccc2O)N1 (stereo not given)	.	i	.	.	-14%	i
Nc1nc(Cl)cc(N2CCC(c3cc(-c4ccc(Cl)cc4Cl)n[nH]3)CC2)n1	?	23µM*	1%	?	-1%	?
COc1cccc(CC2(CO)CCCN(Cc3ccccc3Cl)C2)c1 (stereo not given)	-10%	?	-1%	4.6µM*	-12%	i
COc1cc(C#N)ccc1OCC(=O)Nc1ccc(C)c(S(=O)(=O)N2CCOCC2)c1	-13%	8.2µM*	-5%	-2%	13%	i
CC(=O)c1cc(-c2ccc(F)cc2)n(CCC(=O)Nc2nc3ccc(C)cc3s2)c1C	.	i	.	.	-11%	i
CN(CC(=O)Nc1ccc(F)cc1F)S(=O)(=O)c1cccc2nsnc12	.	i	.	.	-9%	i
COC(=O)c1ccc(NC(=O)NC(C)c2c(-n3cccc3)sc(C)c2C)cc1 (stereo not given)	.	.	.	.	-22%	.
CCN1CCN(c2cc(C)c3cc(NC(=S)N4CCOCC4)ccc3n2)CC1	16µM*	i	0%	?	-43%	i
COc1ccc(NC(=O)Nc2ccc(F)cc2F)c(C)c1	-11%	i	-2%	15%	-1%	i
COc1cc2c(cc1OC)CN(C(=O)c1cc3ccccc3oc1=O)CC2	?	4.6µM*	0%	?	0%	?
CCOC(=O)c1c(NC(=O)CSc2nnc(C)s2)sc2c1CCC(C)C2 (stereo not given)	1%	10µM*	-8%	?	-16%	i
Cc1ccc(C)c(Nc2cc(C)nc(-c3ccccc3O)n2)c1	?	i	-4%	?	-8%	2.6µM*
c1ccc(-c2csc3ncnc(N4CCOCC4)c23)cc1	-2%	i	-4%	10%	7%	i
Cc1ccc(C)c(S(=O)(=O)N2CCCC2CNC(=O)C(=O)NCc2ccco2)c1 (stereo not given)	0%	i	0%	3%	-7%	i
Cc1ccc(-c2nc(NCCCO)c3ccccc3n2)cc1	3%	?	-3%	10%	10%	i
CCNC(=S)N1N=C2c3ccccc3CCC2C1c1ccc(F)cc1 (stereo not given)	29%	21µM*	0%	6.5µM*	-5%	?
